Bioassay records as filed in PubChem.
TDP1 cell CPT – growth inhibition of DT40 Tdp1-/-;hTDP1 cells with camptothecin (screen for TDP1 inhibitors); chicken DT40 Tdp1-/-;hTDP1 cells + 20 nM CPT, ATP luminescence, 48 h; Potency, µM (series often up to 46.2 µM), for inactives: at the top dose activity change, negative = growth inhibition, hits mostly inhibitors; 420,000 compounds, 12% hits; note: potency is the fitted concentration of half-maximal effect; nearly all actives have a fitted effect of over 55% in size
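Cell growth measured by CellTiter-Glo luminescence after a minimum 48 h, 37 C compound exposure with 20 nM CPT in Tdp1-knockout DT40 cells stably expressing hTDP1, seeded 400/well; qHTS titration format.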
IL1B secr inh – blocks inflammasome-driven IL-1 beta release; 360,000 compounds, 4.7% hits; THP-1 LPS/ATP IL-1B secretion, AlphaLISA, 16 h; stronger effect = lower value; AID 743279; activity change, % at 57.5 µM; in the data active = activity change below about -50%; inconclusive = mostly about -30% to -49%
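THP-1 cells pretreated 1 hr with compounds (up to 57.5 uM final), then stimulated with LPS (250 ng/mL final) plus ATP (1.25 mM final); secreted IL-1B measured by AlphaLISA after 16 hr, decreased signal indicating inhibition.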
Giardia killer – kills Giardia lamblia. Giardia lamblia trophozoite viability. activity change, % at 7.66 µM, hits read low. 340,000 compounds, 0.15% hits; in the data active = activity change below about -80%; inconclusive = between about -30% and that limit;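 note: parasites exposed to compound for two days anaerobically before the ATP read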
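Each well holds 100 Giardia trophozoites and compound. After two days (48 hrs) at 37 deg C in anaerobic conditions, ATP is quantified by luminescence.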
TDP1 cell noCPT – qHTS for Inhibitors of human tyrosyl-DNA phosphodiesterase 1 (TDP1): qHTS in cells in absence of CPT. DT40 Tdp1-/- hTDP1 cells, no CPT, ATP luminescence, 48 h. AID 686978, 2013. 420,000 compounds, 15% hits. Potency, µM (highest dose often 46.2 µM), for the others: top-dose activity change, negative = growth inhibition, actives largely listed as inhibitors; note: potency is the fitted concentration of half-maximal effect; nearly all actives have a fitted effect of over 55% in size
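Growth kinetics read by CellTiter-Glo luminescence after ≥48 hr at 37 °C. Cells: DT40 Tdp1-/- stably carrying human TDP1, 400 per well, compound exposure in the absence of CPT (DMSO vehicle).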
TDP1 block – TDP1 (human) enzyme inhibition | Q9NUW8 | recombinant TDP1, AlphaScreen DNA substrate cleavage | Potency, µM (series often up to 130 µM), for inactives: top-dose activity change, negative = inhibition, actives largely listed as inhibitors | 350,000 compounds, 0.28% hits | AID 485290; note: potency is the fitted concentration of half-maximal effect; nearly all actives have a fitted effect of over 40% in size
Target sequence (Q9NUW8 whole entry, looked up): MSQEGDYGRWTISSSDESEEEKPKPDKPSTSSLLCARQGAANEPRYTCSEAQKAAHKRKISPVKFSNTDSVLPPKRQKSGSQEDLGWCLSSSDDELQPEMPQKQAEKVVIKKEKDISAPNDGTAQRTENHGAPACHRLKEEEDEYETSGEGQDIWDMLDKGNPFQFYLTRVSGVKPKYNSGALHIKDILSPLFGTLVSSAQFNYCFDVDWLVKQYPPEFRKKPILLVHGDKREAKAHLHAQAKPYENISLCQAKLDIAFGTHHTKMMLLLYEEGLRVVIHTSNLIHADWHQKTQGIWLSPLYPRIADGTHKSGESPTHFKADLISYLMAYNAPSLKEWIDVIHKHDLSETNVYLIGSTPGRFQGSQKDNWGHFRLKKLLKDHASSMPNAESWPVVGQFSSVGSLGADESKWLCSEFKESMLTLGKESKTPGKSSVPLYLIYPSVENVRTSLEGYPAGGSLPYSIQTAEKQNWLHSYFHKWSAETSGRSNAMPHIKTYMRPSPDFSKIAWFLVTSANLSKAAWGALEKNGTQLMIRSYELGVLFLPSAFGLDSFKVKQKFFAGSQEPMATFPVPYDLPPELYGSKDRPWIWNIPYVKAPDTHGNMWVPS
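AlphaScreen read-out: signal falls as enzyme removes the 3' tyrosine-FITC from a 5'-biotinylated DNA oligo (15 nM, 5 min, RT). Enzyme was E. coli-made recombinant Tdp1 at 1 nM, exposed to compound for 15 min beforehand; beads 10 ug/ml, 10 min.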
ELG1 DNA repair – ELG1-dependent DNA repair inhibition; HEK293T ELG1-luciferase reporter, luminescence, 16 h; DNA damage induced by 5-fluorouridine; Potency, µM (top dose mostly 46.1 µM), without a hit: at the highest dose activity change, negative = inhibition, actives largely listed as inhibitors; 330,000 compounds, 2.3% hits; note: potency is the fitted concentration of half-maximal effect; nearly all actives have a fitted effect of over 55% in size
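HEK293T cells expressing luciferase-tagged ELG1 (2,000/well) received 5-Fluorouridine plus compound or DMSO for 16 hr at 37 °C. Luciferase was read by ONE-Glo luminescence after 30 min at room temperature.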
* = called active by the depositor; [ ] = dose if it differs, or a comment. This is a sample that favours compounds with a hit; in the whole collection about 19% have one here. Unless noted, calls come from the whole dose curve; as a rule, active = well fitted curve in the direction sought with a large enough effect; inconclusive = small, poorly fitted or top-dose-only effect, or another doubt; inactive = no such curve, though single readings can be large; an effect the other way counts as inactive or inconclusive. % is set by controls: 0 for no effect and ±100 for the full control effect.

Screening Oc1ccc(/C=N/Nc2nc(-c3cccnc3)nc3ccccc23)c(O)c1 returned TDP1 cell CPT 23µM*, IL1B secr inh -13, Giardia killer -3, TDP1 cell noCPT 4.1µM*, TDP1 block 9% and ELG1 DNA repair 16µM*.
CCN1CCN(c2sc(S(C)(=O)=O)nc2S(=O)(=O)c2ccc(C)cc2)CC1 was read as TDP1 cell CPT inconclusive, IL1B secr inh -85*, Giardia killer -11, TDP1 cell noCPT 15µM*, TDP1 block 2% and ELG1 DNA repair inconclusive.
`CN(CC(=O)Nc1ccc(Cl)cc1)C(=O)c1sccc1-c1ccccc1` gave TDP1 cell CPT 21µM*, IL1B secr inh -13, Giardia killer -11, TDP1 cell noCPT inconclusive, TDP1 block -4% and ELG1 DNA repair inconclusive.
`CCN(CC)c1ccc(CNc2nc3ccccc3n2CCN2CCCCC2)cc1` gave TDP1 cell CPT 4.6µM*, IL1B secr inh -105*, Giardia killer 12, TDP1 cell noCPT inconclusive, TDP1 block 10% and ELG1 DNA repair 2%.
Screening CC1CN(CC(=O)Nc2ccc([N+](=O)[O-])cc2Br)CC(C)O1 (stereo not given) returned TDP1 cell CPT -16%, IL1B secr inh 0, Giardia killer 2, TDP1 cell noCPT -14%, TDP1 block 1% and ELG1 DNA repair inconclusive.
Screening O=C(NC(=S)Nc1ccc(S(=O)(=O)Nc2ccccc2)cc1)C1CC1 returned TDP1 cell CPT 7%, IL1B secr inh 1, Giardia killer -4, TDP1 cell noCPT -5%, TDP1 block -1% and ELG1 DNA repair 0%.
`O=C(COC(=O)C1CC(O)CN1S(=O)(=O)c1ccccc1[N+](=O)[O-])c1ccc[nH]1` (stereo not given) gave TDP1 cell CPT -16%, IL1B secr inh -29, Giardia killer 30, TDP1 cell noCPT 1%, TDP1 block 0% and ELG1 DNA repair 6%.
Screening Cc1cccn2c(=O)c(C=NCc3ccco3)c(Nc3ccc(SC(F)F)cc3)nc12 returned TDP1 cell CPT 26µM*, IL1B secr inh -5, Giardia killer -16, TDP1 cell noCPT inconclusive, TDP1 block 1% and ELG1 DNA repair -2%.
For COc1ccc(NC(=O)N(C)C[C@@H]2Oc3cc(C#CCN(C)C)ccc3S(=O)(=O)N([C@H](C)CO)C[C@H]2C)cc1 the results were TDP1 cell CPT 11%, IL1B secr inh 11 and TDP1 cell noCPT -10%.
For CCCCNC(=O)Nc1nc2ccccc2s1 the results were TDP1 cell CPT inconclusive, IL1B secr inh -78*, Giardia killer 15, TDP1 cell noCPT inconclusive, TDP1 block 3% and ELG1 DNA repair inconclusive.
For Cc1nn(CC(=O)NCc2cccs2)c(=O)c2nn(-c3ccccc3)c(C)c12 the results were TDP1 cell CPT 11%, IL1B secr inh -4, Giardia killer 22, TDP1 cell noCPT 11%, TDP1 block 2% and ELG1 DNA repair 12%.
`O=C(COC(=O)/C=C/c1ccccc1)NNC(=O)c1ccc([N+](=O)[O-])cc1` gave TDP1 cell CPT 1%, IL1B secr inh -2, Giardia killer -12, TDP1 cell noCPT -2% and ELG1 DNA repair 7%.
Screening COc1ccc(NC(=S)NC2CC3CCCC(C2)N3C2CC2)cc1 (stereo not given) returned TDP1 cell CPT inconclusive, IL1B secr inh -11, Giardia killer -7, TDP1 cell noCPT -29%, TDP1 block 4% and ELG1 DNA repair -2%.
Screening Cn1c(=O)c2c(nc(Cc3ccccc3)n2C)n(C)c1=O returned TDP1 cell CPT 0%, IL1B secr inh 6, Giardia killer -2, TDP1 cell noCPT 2%, TDP1 block -5% and ELG1 DNA repair 21%.
CCOc1ccc(S(=O)(=O)N2CCN(c3c(C)cccc3C)CC2)c2ccccc12 was read as TDP1 block 2%.
For CC(C)(C(=O)O)c1ccc(C(O)CCCN2CCC(C(O)(c3ccccc3)c3ccccc3)CC2)cc1 (stereo not given) the results were TDP1 cell CPT 26%, IL1B secr inh 31, Giardia killer 13, TDP1 cell noCPT 0%, TDP1 block 7%[56.1 µM] and ELG1 DNA repair -15%.
For CC(C)=C1C2CCC1C1C(=O)N(c3ccc4c(c3)OCO4)C(=O)C21 (stereo not given) the results were TDP1 cell CPT -5%, IL1B secr inh 1, Giardia killer 18, TDP1 cell noCPT -25%, TDP1 block -1% and ELG1 DNA repair -6%.
CCOc1ccc(OCC)c(NS(=O)(=O)c2c(C)[nH]c(=O)[nH]c2=O)c1 was read as TDP1 cell CPT -4%, TDP1 cell noCPT -11% and TDP1 block 5%.
O=C1CCSC2(C(=O)N(Cc3ccc(F)cc3)c3ccccc32)N1c1ccccc1 (stereo not given) was read as TDP1 cell CPT 7.3µM*, TDP1 cell noCPT 8.2µM* and TDP1 block 4%.
`O=C(Nc1ccc(C2SCCS2)cc1)c1ccccc1` gave TDP1 cell CPT -6%, IL1B secr inh -2, Giardia killer 4, TDP1 cell noCPT -21% and ELG1 DNA repair inconclusive.
For CCCCCS(=O)(=O)c1oc(-c2cccs2)nc1S(=O)(=O)c1ccc(C)cc1 the results were TDP1 cell CPT 4.6µM*, TDP1 cell noCPT 3.7µM* and TDP1 block 1%.
Screening O=C(c1ccc2c(c1)OCO2)N1CCN(c2cccc(C(F)(F)F)c2)CC1 returned TDP1 cell CPT 18µM*, IL1B secr inh -16, Giardia killer -10, TDP1 cell noCPT 21µM*, TDP1 block -11% and ELG1 DNA repair inconclusive.
For Cc1cccc(C(C)C)c1NC(=O)c1ccc2c(c1)CCCN2S(C)(=O)=O the results were TDP1 cell CPT inconclusive, TDP1 cell noCPT -24% and TDP1 block 5%.
CCCCCNC(=O)c1nc(-c2c(F)cccc2F)oc1-c1ccccc1 was read as TDP1 cell CPT inconclusive, IL1B secr inh -15 and TDP1 cell noCPT 21µM*.
`O=C(c1cc(C2CC2)nn1-c1ccccc1)N1CCN(Cc2ccccc2F)CC1` gave TDP1 cell CPT 16µM*, IL1B secr inh inconclusive, Giardia killer 3, TDP1 cell noCPT 23µM*, TDP1 block 11% and ELG1 DNA repair 8%.
For Cc1nn(Cc2ccccc2)c(C)c1C(=O)OCC(=O)c1cc(C)n(C2CC2)c1C the results were TDP1 cell CPT 23µM*, IL1B secr inh -58*, Giardia killer 0, TDP1 cell noCPT 18µM*, TDP1 block 14% and ELG1 DNA repair inconclusive.
O=C(CN1C(=O)NC2(CCSC2)C1=O)NCc1ccccc1 (stereo not given) was read as TDP1 cell CPT 5%, IL1B secr inh -4, Giardia killer -2, TDP1 cell noCPT 0%, TDP1 block -2% and ELG1 DNA repair -5%.
Cc1ccc(S(=O)(=O)Nc2ccc3c(c2)nc2n3CCN(Cc3ccccc3)C2)cc1 was read as TDP1 cell CPT 16µM*, IL1B secr inh -69*, Giardia killer -10, TDP1 cell noCPT inconclusive, TDP1 block 9% and ELG1 DNA repair inconclusive.
